Out of some 48,000 compounds screened, about 13,000 (27%) showed an effect of 50% or more. The list shows a part of the results.
These molecules were tested on Wolbachia pipientis (assay: Anti-Wolbachia Cell-Based Screen). Conditions: 5 µM.
Assay type: functional
Parameters: scale not given: in the data most compounds retested in dose-response had high values

| Structure (SMILES) | Percent Effect |
| --- | --- |
| CCCN(Cc1cccc(OCCO)c1)Cc1ccccc1OC | 8.157% |
| Cc1ccccc1N1CCN(C(=O)c2cccnc2-n2cncn2)CC1 | 25.7% |
| CC(C)(N)c1nc(C(F)F)cc(=O)[nH]1.Cl | 0.5685% |
| COCCCn1ccc(NC(=O)NCCn2ccnc2)n1 | -3.976% |
| Oc1ccc(Br)c(CNc2cccc(-c3nnc[nH]3)c2)c1 | -21.72% |
| Cc1cc(C)c(CNC(=O)NCCNc2ncccn2)c(=O)[nH]1 | -4.444% |
| O=C(O)C(F)(F)F.O=C([C@H]1COC[C@H]2CN(C3CCCCC3)C[C@H]21)N1CCOCC1 | -10.34% |
| Oc1cccc(-c2cc(CC3(N(CC4CC4)CC4CC4)COC3)no2)c1 | 2.791% |
| CN(C)CCOCC1CN(Cc2cccc(F)c2)Cc2nccn2C1.O=C(O)C(F)(F)F.O=C(O)C(F)(F)F (stereo not drawn) | 63.4% |
| CN(Cc1ccccc1NCc1cscn1)C(=O)c1cccs1 | -0.6624% |
| Nc1nccc(N[C@H]2CN(CC(=O)NC3CCCCC3)C[C@@H]2C2CC2)n1 | -21.82% |
| CSc1ccc(C(=O)N2CCOCC2c2c(C)nn(C)c2C)o1 (stereo not drawn) | 94.08% |
| COc1cc(C(C)=O)ccc1OC12CCCN(CC1)C2 (stereo not drawn) | 108.8% |
| Cn1ccc(CN2CCC(CC(=O)N3CCCC3)CC2)cc1=O | 63.9% |
| CS(=O)(=O)NC[C@]12COC[C@H]1CN(CC1CCC1)C2.O=C(O)C(F)(F)F | 92.98% |
| O=C(NCC1CCOC1)c1cc(-c2cccc(Cl)c2)on1 (stereo not drawn) | 10.92% |
| O=C(NCc1ccc(-n2cncn2)nc1)c1cnccn1 | 91.78% |
| CS(=O)(=O)NCCCN1CCCC1c1ccccc1 (stereo not drawn) | -6.695% |
| Cc1ccc(N2CCC(C(O)c3cccs3)CC2)nn1 (stereo not drawn) | 12.98% |
| CCc1nnc2n1CCN(C(=O)Cc1csc(-c3ccco3)n1)C2 | -5.069% |

| Structure (SMILES) | Percent Effect |
| --- | --- |
| CSCCNC(=O)c1coc(COc2ccc3sc(C)nc3c2)n1 | -17.64% |
| COCCN(C)C(=O)c1nc2c(s1)CCCN2S(C)(=O)=O | -10.12% |
| CSCC(=O)N1CCCC(n2ccnc2C(C)C)C1 (stereo not drawn) | -4.829% |
| O=C(O)C(F)(F)F.c1ccc(OCc2noc3c2CN(c2ncccn2)CC3)nc1 | 2.544% |
| CN(Cc1ccc(F)cc1)[C@@H]1CN(C(=O)c2cccs2)C[C@H]1O | 3.837% |
| Fc1cnc(N2CCOCC3(CCCN(c4cnccn4)C3)C2)nc1 (stereo not drawn) | -10.42% |
| CCC(O)Cn1nc(CCSC)nc1-c1ccc2c(c1)OCCO2 (stereo not drawn) | -7.02% |
| CC(C)c1csc(C(=O)N(C)c2ccc(Br)cn2)n1 | -10.23% |
| Cc1cnc(C(=O)N2CCCC(Cn3cc(CC(C)C)nn3)C2)cn1 (stereo not drawn) | -14.05% |
| COC(CNC(=O)N1CCC(n2cncn2)CC1)c1ccccc1 (stereo not drawn) | 1.274% |
| COc1ccc(NC(=O)c2ccoc2C)c(N2CCN(C(C)=O)CC2)n1 | 0.9885% |
| CO[C@H]1CO[C@@]2(CCCN(C(=O)N3CCCC3)C2)C1 | 89.24% |
| O=C(O)C(F)(F)F.O=C([C@H]1CN(Cc2ccccc2F)C[C@H]2OCC[C@@H]12)N1CCCO1 | 3.627% |
| O=C1CC(CNc2cncc(Br)c2)c2ccccc2N1 (stereo not drawn) | 11.7% |
| Cc1cccc(NC(=O)CCC(=O)NCC(=O)c2ccccc2F)c1 | -5.456% |
| CN(C)[C@@H]1CO[C@H](CNC(=O)c2cccs2)[C@H]1O | 5.998% |
| Cc1nn2cccnc2c1C(=O)NCc1ccccc1OC1CCC1 | -16.31% |
| CN(C)CCN1C(=O)CO[C@@H]2CN(c3ncc(F)cn3)C[C@H]21 | -1.223% |
| CC1=C(C#N)C(=O)NC(=O)/C1=C\c1c(C)nn(-c2ccc(Cl)cc2)c1O | 109.3% |
| Cc1cnn(C2CN(Cc3nnc(C4CC4)o3)C2)c1 | 1.311% |

| Structure (SMILES) | Percent Effect |
| --- | --- |
| CN1CCN(C(=O)NC2CCCC2)Cc2cccnc21.O=C(O)C(F)(F)F | -7.276% |
| Cc1cc(NC(=O)CNC(C)(C)c2ccccc2)on1 | 5.655% |
| CC(C)N1CCC(C(=O)N[C@H](C(=O)O)c2cccc(F)c2F)CC1 | 23.96% |
| CC(C)(C)OC(=O)N1CCCCC(NC(=O)CCc2cccnc2)C1 (stereo not drawn) | 15.24% |
| Cc1ccccc1Cc1cnc(NC(=O)C2CNC(=O)N2)s1 (stereo not drawn) | 1.413% |
| Cc1ccc(-c2nnc(CN3CCCCC3Cn3cncn3)o2)cc1 (stereo not drawn) | 107.2% |
| O=C1CCCN1Cc1ncn2c1CN(C(=O)NC1CCCC1)CCC2 | 86.82% |
| CC[C@@H]1N(CC2CC2)CCC[C@]12CCC(=O)N2CCOC.O=C(O)C(F)(F)F | -7.54% |
| OCCN1CCC(Cc2nccs2)CC1 | 98.4% |
| CCn1nc(C)c(CN(Cc2ccccn2)Cc2ccccc2Cl)c1C | 105.5% |
| Cc1cc(N2CCOC(c3ccncn3)C2)ncn1 (stereo not drawn) | 99.32% |
| CC(NC(=O)N1CCSC(C)(C)C1)c1noc(-c2ccccc2)n1 (stereo not drawn) | -9.511% |
| CCCN1CCCn2nc(CNC(=O)CC3CCS(=O)(=O)C3)cc2C1 (stereo not drawn) | -3.917% |
| CC(C)c1cc(N2CCC(CCC(=O)NC3CC3)CC2)n2nccc2n1 | 7.052% |
| Cn1c(Cn2ccnc2)nnc1C1CCN(C(=O)c2ccccn2)CC1 | 107.7% |
| N#Cc1ccc(OCC(O)CN2CCC(Cn3cccn3)CC2)cc1 (stereo not drawn) | 137.4% |
| CC(C)(C)SCCNC(=O)[C@@]12CNC[C@@H]1CN(S(C)(=O)=O)C2 | 5.951% |
| O=C(CN1CC(n2cccn2)C1)NCCCN1CCCC1=O | 95.99% |

Reference: ChEMBL document CHEMBL3988442, “University of Dundee, Small-Polar-MMV Screening Library” (2021)
